Assay outcomes from PubChem.
IkB signaling = IkB Signaling; ABC-DLBCL IkBa-CBG/CBR dual luciferase ratio, 4 h; response scale: scaled: untreated 0%, proteasome inhibitor 100%; Potency, µM (series often up to 57.1 µM); 110,000 compounds, 0.04% hits; AID 445, 2006; active means well fitted curve in the direction sought with a large enough effect in the signal ratio, not every such curve was filed as active; inconclusive means small, poorly fitted or top-dose-only effect, or a change in a side signal; the % refers to the signal ratio;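 further: the direction sought is a rising ratio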
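In this assay, an IκBα–CBG68 fusion accumulates when IKK-driven degradation is blocked; native CBR normalizes for cell number. OCI-Ly3 cells were treated 4 h with compound and doxycycline, then green and red light read after Chroma-Glo addition.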
p53ts 39C tox = qHTS Screen for Compounds that Selectively Target Cancer Cells with p53 Mutations: Cytotoxicity of p53ts Cells at the Nonpermissive Temperature; Potency, µM (doses to about 46.1 µM), usual class: cytotoxic; 130,000 compounds, 1.5% hits; H1299-p53A138V viability at 39C, ATP luminescence, 24 h; AID 902, 2007; further: nearly all actives have a fitted effect of over 55% in size
p53ts 32C kill = qHTS Screen for Compounds that Selectively Target Cancer Cells with p53 Mutations: Cytotoxicity of p53ts Cells at the Permissive Temperature; H1299-p53A138V at 32C, ATP luminescence viability, 24 h; Potency, µM (doses to about 46.1 µM), most hits filed as cytotoxic; 130,000 compounds, 0.93% hits; further: nearly all actives have a fitted effect of over 55% in size
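Viability by ATPlite luminescence after 24 h compound treatment (up to 46 uM) at the permissive 32C. Cells are H1299 carrying p53 A138V. Scale runs from DMSO basal to 100 uM tamoxifen as full kill; AC50 from Hill fits.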
Peg3 imprint = qHTS Assay for Compounds that Induce Erasure of Genomic Imprints; 110,000 compounds, 0.02% hits; mouse ES Peg3-LacZ reporter, beta-gal luminescence, 40 h; Potency, µM (top dose mostly 60.7 µM), usual class: activators
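Readout: BetaGlo luminescence (5 min, room temp) for LacZ from the normally silent maternal Peg3 allele in female Peg3LacZ-Neo ES cells. Cells 300/well, 40 h, 37C, 5% CO2. Data normalized per plate to negative controls.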
A number is an active result; - = inactive; ? = inconclusive; . = not tested or not shown; [ ] = dose if it differs, or a comment. Only some compounds are listed: those with a hit (about 1.8% of all), similar ones and a draw of the others. Unless noted, the call rests on the fitted dose curve; in most records, active means well fitted curve in the direction sought with a large enough effect; inconclusive means small, poorly fitted or top-dose-only effect, or another doubt; inactive means no such curve, though single readings can be large; an effect the other way counts as inactive or inconclusive.

SMILES	IkB signaling	p53ts 39C tox	p53ts 32C kill	Peg3 imprint
O=C(NC1CCN(Cc2ccccc2)CC1)c1ccc(-n2c(=O)c(=O)[nH]c3ccccc32)cc1	.	-	-	.
CN1CCN(c2ncc3nc(-c4ccccc4)c(=O)n(C)c3n2)CC1	-[11.4 µM]	-	-	10µM
Cc1ccc(C2=CC(c3ccccc3F)n3c(nc4ccccc43)N2)cc1C (stereo not given)	?	12.6µM	?	-[10.9 µM]
CC(C)OCc1cc(CN2CCN(c3cccc(C(F)(F)F)c3)CC2)c(O)c2ncccc12	-	15.8µM	-	-[10.9 µM]
CCOC(=O)CSc1nc2c(c(=O)n1-c1ccc(OCC)cc1)SCC2	-	-	-	-
Cc1ccc(C2=Nc3ccccc3N(CC(=O)NCc3ccc(F)cc3)C(=O)C2)cc1C	-	10µM	-	-[10.9 µM]
Cc1ccc(S(=O)(=O)N[C@@H](Cc2ccccc2)C(=O)CCl)cc1	?	3.2µM	6.3µM	-
O=C(c1cc(-c2ccco2)on1)N1CCN(C(c2ccccc2)c2ccccc2)CC1	?	-	-	-
Cc1ccc(CNC(=O)c2cccc(Nc3nc4ccccc4n4nnnc34)c2)cc1	?	6.3µM	?	-[10.9 µM]
OC[C@H]1O[C@@H](n2cnc3c(NCc4ccco4)ncnc32)[C@H](O)[C@@H]1O	.	?	16µM	-
COc1cccc(C(=O)Nc2ccc(C(=O)O)cc2)c1	-	-	-	-
CCc1ccc2ncc3c(-c4ccc(F)cc4)nn(CC(=O)NCc4ccccc4)c3c2c1	?	-	-	-[10.9 µM]
O=C(CN1C(=O)C(c2ccc(F)cc2)=NC12CCCCCC2)Nc1ccc(F)c(Cl)c1	?	10µM	-	-[10.9 µM]
CCOC(=O)c1ccc(N2C(=O)c3n[nH]c(-c4cccs4)c3C2c2ccc(C(C)C)cc2)cc1 (stereo not given)	?	10µM	?	-[10.9 µM]
OC[C@@H]1O[C@@H](O)[C@H](N=Cc2ccc3c(c2)OCO3)[C@@H](O)[C@@H]1O	-[11.4 µM]	-[9.22 µM]	-[9.22 µM]	-[10.9 µM]
Cn1c(=O)oc2cc(S(=O)(=O)N3CCCC(C(=O)N4CCN(c5ccc(Cl)cc5)CC4)C3)ccc21 (stereo not given)	?	-	-	-[10.9 µM]
CN(Cc1ccccc1)C(=O)c1cccc(NC(=O)c2nsc3ccccc23)c1	-	10µM	?	-[10.9 µM]
COc1cc(OC)c(NC(=O)c2cc3c(=O)oc4ccc(C)cc4c3s2)cc1Cl	-	?	-	-[10.9 µM]
Cc1[nH]c2ccccc2c1-c1cc(-c2cc(-c3c(C)[nH]c4ccccc34)on2)no1	-[11.4 µM]	-[9.22 µM]	-[9.22 µM]	-[10.9 µM]
COc1cccc(NC(=O)COc2ccccc2C(N)=O)c1	?	10µM	15.8µM	-
Cn1c(SCc2nc3ccccc3c(=O)[nH]2)nnc1-c1ccco1	-	-	-	-
CCOC(=O)c1cnc2c(-c3ccccc3)c(C)nn2c1N	-	-	-	-
CCc1nnc(NC(=O)c2ccc(OC)cc2OC)s1	?	?	16µM	-
N=C(N)S[C@H]1c2ccccc2-c2cc([N+](=O)[O-])ccc21	-[11.4 µM]	-[9.22 µM]	-[9.22 µM]	-[10.9 µM]
O=S(=O)(c1ccccc1)c1nnn2c1nc(NCc1ccc(F)cc1)c1sccc12	-	-	-	-[10.9 µM]
SMILES	IkB signaling	p53ts 39C tox	p53ts 32C kill	Peg3 imprint
Oc1cccc(C(Nc2ccccn2)c2ccc3cccnc3c2O)c1Cl (stereo not given)	?	7.94µM	-	-[10.9 µM]
Cc1ccc(S(=O)(=O)N[C@H](CO)C(=O)O)cc1	-[11.4 µM]	-[9.22 µM]	-[9.22 µM]	-[10.9 µM]
CCc1ccc(NC(=O)C2CCN(c3nn4c(=O)cc(C)nc4s3)CC2)cc1	-	-	-	-[10.9 µM]
COCCn1c(=O)c(CCc2ccccc2)nc2cnc(N3CCN(C)CC3)nc21	-[11.4 µM]	-	-	.
CCCCN1C(=O)C(O)(CC(=O)c2ccc(CC)cc2)c2cc(Br)ccc21 (stereo not given)	-	?	?	-[10.9 µM]
CCc1nnc(NC(=O)c2nc(S(=O)(=O)Cc3cccc(C)c3)ncc2Cl)s1	-	5µM	?	-[10.9 µM]
COc1cccc(C(=O)Nc2ccc3nc(SCC(=O)N4CCOCC4)sc3c2)c1	?	?	?	-[10.9 µM]
COC(=O)c1ccccc1NC(=O)c1cc2c(s1)-c1ccccc1OC2	?	-	-	-[10.9 µM]
CCCOc1cccc(C2c3c(-c4ccccc4O)n[nH]c3C(=O)N2Cc2ccco2)c1 (stereo not given)	?	32µM	?	-[10.9 µM]
C[C@@]12CCC(=O)C=C1CC[C@@H]1[C@@H]2[C@H](O)C[C@]2(C)[C@@H]1CC[C@]2(O)C(=O)COC(=O)CCC(=O)O	0.13µM	-	-	.
O=C(/C=C\Nc1cccc(F)c1)c1ccc2c(c1)OCO2	?	10µM	4µM	-
O=c1c(CCc2ccccc2)nc2cnc(N3CCNCC3)nc2n1Cc1ccc(F)cc1	-[11.4 µM]	13µM	-	.
COc1ccc(OC)c(S(=O)(=O)Nc2cccc(-c3ccc(N4CCCCC4)nn3)c2)c1	-	?	-	-[10.9 µM]
